Assay results reported in PubChem BioAssay.
Values joined by “and” are separate entries in the source; they are usually repeats but may differ in a detail not shown here. Equal entries are not always repeated. Results filed as inconclusive are left out. For some assays here: Results with a measured potency or affinity are listed apart. A structure can be active in one record and inactive in another. Active and inactive are the calls of the source. Unless noted, how the calls were made is not given here.

Key:
[1] = blockers of polyQ-driven CASP3 activation – cell-based (AID 1583); conditions: polyglutamine-induced caspase-3 activation, cell assay; stronger effect = higher value;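 tested at 10 µM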
[2] = yeast 75Q aggregation reduction – 75Q-TubU reporter (AID 1593); conditions: Yeast 75Q polyglutamine aggregation reporter
[3] = restoration of touch response, mutant HTT neurons – whole organism, C. elegans mechanosensory neurons, N-terminal huntingtin (AID 1599); conditions: C. elegans polyQ-huntingtin mechanosensory neurons, stronger effect = higher value
[4] = blockers of cytochrome c efflux from mitochondria – biochemical, purified mitochondria (AID 1603); conditions: stronger effect = lower value;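 further: mouse liver mitochondria challenged with calcium chloride; signal normalized to the plate average as 100%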
[5] = polyglutamine aggregate formation blockers (AID 1604); conditions: polyglutamine-induced protein aggregation inhibition assay; stronger effect = higher value; tested at 2.5 µM
[6] = glutamate transport activators, MN-1 cells, MN-1 cell line (AID 1612); conditions: MN-1 motor neuron cells, stronger effect = higher value;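 further: tested at 1 µM final; 0% = mean of DMSO vehicle wells on each plate; positive means more glutamate uptake than control and negative means less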
[7] = GFP-Q80 aggregate reduction, neuronal-like cells, cell-based, NGF-treated PC12, GFPQ80 (AID 1614); conditions: PC12 NGF-treated GFP-polyQ80 inclusion reduction;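 further: lower means fewer inclusions and 0 means no inclusions at all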
[8] = 75Q-TubH aggregate inhibition, S. cerevisiae, yeast (AID 1616); conditions: S. cerevisiae 75Q-TubH polyglutamine aggregation suppression; stronger effect = higher value
[9] = compounds altering circadian rhythm period length – cell-based, LOPAC library, luminescence reporter (AID 2774); conditions: circadian reporter cells, at 7 µM, actives lie on both sides;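 further: values are relative to mean of DMSO wells on each plate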
[10] = compounds altering viability of human ES cells (AID 493140); conditions: human embryonic stem cell survival screen; stronger effect = higher value;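 further: cells exposed to compounds for four days before counting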
[11] = test system: Hepatitis C virus NS3 helicase; experiment: blockers of NS3h binding to ssDNA – biochemical, fluorescence polarization, LOPAC1280 library, primary screen (AID 687035; in the data active means inhibition above about 37%); conditions: Purified HCV NS3 helicase, Cy5-dT15 ssDNA binding fluorescence polarization; stronger effect = higher value; concentration not given here
[12] = compounds altering Cy5-DNA-NS3h complex signal – biochemical, LOPAC1280, artefact control for HCV NS3 helicase inhibitor project (AID 687037); conditions: Cy5-DNA-NS3h complex fluorescence interference counterscreen
[13] = signal quenchers or enhancers, Cy5 substrate/SSB – biochemical, NIH Clinical Collection, E. coli SSB, artefact control for HCV NS3 helicase inhibitor project (AID 743268); conditions: Cy5-oligo bound E. coli SSB, fluorescence interference
[14] = test system: Hepatitis C virus NS3 helicase; experiment: blockers of NS3h binding to DNA – biochemical, fluorescence polarization, NIH Clinical Collection, primary screen (AID 743270); conditions: NS3 helicase binding to Cy5-dT15 DNA, stronger effect = higher value, concentration not given here
[15] = target: Single-stranded DNA-binding protein (Escherichia coli (strain K12)) (UniProt P0AGE0); experiment: SSB-ssDNA binding inhibitors – biochemical, fluorescence polarization, NIH Clinical Collection, counter-screen for HCV NS3 helicase inhibitor project (AID 743271; in the data active means inhibition above about 28%); conditions: E. coli SSB-DNA binding, stronger effect = higher value, concentration not given here
[16] = compounds distorting NS3 helicase fluorescence signal – biochemical, NIH Clinical Collection, artefact control for HCV NS3 helicase inhibitor project (AID 743272); conditions: fluorescence interference counterscreen, HCV NS3 helicase assay; stronger effect = lower value;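 further: HCV NS3 helicase with a Cy5 labelled single stranded DNA probe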
[17] = Wnt pathway potentiators raising nuclear beta-catenin – imaging, WNT3A-conditioned medium, mouse C2C12, NPC library, primary screen (AID 1117326; in the data active means nuclear beta-catenin stimulation mostly above about 4.2%, no sharp cut-off; inactive means mostly below about 10%); conditions: stronger effect = higher value
[18] = stimulators of insulin release from INS-1E, primary screen, cell-based, 5 mM glucose, NPC library (AID 1117329;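 active means compound raises insulin release from rat beta cells at 5 mM glucose, no numeric limit stated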); conditions: rat INS-1E insulin secretion, at 10 µM, stronger effect = higher value
[19] = growth inhibition of GSK3B-pretreated HCT116 cells – cell-based, CellTiter-Glo, 0.2 to 20 µM (AID 1117336;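 active means compounds lowering colon cancer cell viability after pretreatment blocking the GSK3B kinase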); conditions: HCT116 viability after GSK3B inhibitor, at 20 µM, stronger effect = higher value
[20] = inhibition of endothelial tube formation, primary screen, imaging, VEGF stimulated, CD31 staining, tube area, NPC library (AID 1117340;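 active means compound that reduces growth-factor-driven endothelial tube area in a mixed cell culture, no cutoff stated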); conditions: VEGF-stimulated ADSC/ECFC co-culture, at 10 µM, stronger effect = higher value
[21] = GLP1 release stimulators, primary, NCI-H716, NPC library (AID 1117341;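 active means compound raises GLP1 secretion from the human gut endocrine cells, with no numeric limit stated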); conditions: NCI-H716 cells, at 10 µM, stronger effect = higher value
[22] = HCT116 colon cancer cell growth inhibition, primary screen, CellTiter-Glo luminescence, NPC library (AID 1117342;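 active means compounds that lower survival of HCT116 colon cancer cells in the luminescence readout, no numeric limit stated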); conditions: at 20 µM (top of the series)
[23] = reduced SW480 viability measured with CellTiter-Glo, NPC library, primary (AID 1117343;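 active means compounds that lower viability of the colon cancer cells in the luminescence readout, with no numeric limit stated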); conditions: CellTiter-Glo luminescence; at 20 µM (top of the series)
[24] = NPC library primary testing for decreased DLD-1 cell viability via CellTiter-Glo (AID 1117346;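 active means compounds that lower survival of DLD-1 colon cancer cells in the luminescence readout, no cutoff given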); conditions: DLD-1 viability, CellTiter-Glo luminescence; at 20 µM (top of the series)
[25] = target: 6-phosphogluconate dehydrogenase, decarboxylating (Homo sapiens) (UniProt P52209); experiment: inhibition of human phosphogluconate dehydrogenase – biochemical, recombinant enzyme, NADPH absorbance, primary screen (AID 1159550;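 active means at least 20% inhibition of 6-phosphogluconate dehydrogenase activity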); conditions: recombinant 6PGD, NADPH absorbance 341 nm; at 10 µM; stronger effect = higher value
Chain of 6-phosphogluconate dehydrogenase, decarboxylating (Homo sapiens) (P52209 whole entry, looked up): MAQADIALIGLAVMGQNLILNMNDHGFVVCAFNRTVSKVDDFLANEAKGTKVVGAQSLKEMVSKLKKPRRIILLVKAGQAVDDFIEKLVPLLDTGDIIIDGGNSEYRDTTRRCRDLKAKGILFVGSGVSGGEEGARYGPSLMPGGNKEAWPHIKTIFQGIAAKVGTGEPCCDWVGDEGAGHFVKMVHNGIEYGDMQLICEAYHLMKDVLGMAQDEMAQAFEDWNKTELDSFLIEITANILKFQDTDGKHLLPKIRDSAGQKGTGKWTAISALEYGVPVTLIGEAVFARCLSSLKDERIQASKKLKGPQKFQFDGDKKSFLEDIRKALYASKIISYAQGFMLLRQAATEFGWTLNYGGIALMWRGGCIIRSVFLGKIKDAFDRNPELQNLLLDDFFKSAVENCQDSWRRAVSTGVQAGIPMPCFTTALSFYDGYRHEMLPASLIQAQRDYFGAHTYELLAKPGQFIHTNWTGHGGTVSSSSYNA

[26] = modulation of C. elegans fzo-1 (AID 1259413);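 further: fzo-1 mutant C. elegans worms in liquid wells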; conditions: C. elegans fzo-1 modulator screen, mean read-out; stronger effect = higher value
[27] = EMT-state selective cytotoxicity in co-culture – imaging, PC-3E GFP, TEM4-18 mCherry, primary screen (AID 1345086;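 active means compounds killing one labelled cell type while sparing the other, by normalised counts and ratio limits, not self-fluorescent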;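 on all read-outs here: cells exposed to compound for 72 h before imaging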;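 on red/green cell ratio (normalised): normalised mesenchymal count divided by normalised epithelial count so high means epithelial killing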); conditions: PC-3E GFP / TEM4-18 mCherry co-culture, imaging cell counts, at 1 µM; for red/green cell ratio (normalised): actives lie on both sides, counts scaled to control wells, 1 = unselective
[28] = test system: Aerobactin synthetase IucA (Klebsiella pneumoniae); experiment: inhibition of K. pneumoniae IucA enzyme – biochemical, Tocris library, absorbance (AID 1345561); conditions: purified IucA enzyme assay, absorbance (OD) read-out; stronger effect = lower value;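 tested at 8 µM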;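 further: 100% = enzyme without compound and 0% = no enzyme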
[29] = viability loss in pontine glioma line – cell-based, SU-DIPG-XIII, MIPE4.0, CellTiter-Glo, qHTS, dose response (AID 1347061; cut-off not given, nearly all actives have AC50 up to about 37 µM;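 further: cells exposed to compound for 48 hours before readout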); conditions: CellTiter-Glo ATP luminescence
[30] = viability loss in pontine glioma line – cell-based, JHH-DIPG-1, MIPE4.0, CellTiter-Glo, qHTS, dose response (AID 1347062; cut-off not given, nearly all actives have AC50 up to about 27 µM); conditions: JHH-DIPG-1 viability, CellTiter-Glo ATP luminescence
[31] = viability loss in pontine glioma line – cell-based, SU-DIPG-XXV, MIPE5.0, CellTiter-Glo, qHTS, dose response (AID 1347065; cut-off not given, nearly all actives have AC50 up to about 26 µM;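 further: cells exposed to compound for 48 hours before ATP readout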); conditions: CellTiter-Glo ATP luminescence
[32] = chitosan synthesis blockers in C. neoformans – flow cytometry, Cibacron Brilliant Red staining (AID 1347148); conditions: Cryptococcus neoformans chitosan, stronger effect = lower value; at 99.1 µM unless noted;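 further: compound exposure lasted three days at 37 degrees C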
[33] = blockers of cellular phospholipid synthesis – cell-based, LOPAC library, screen 4, primary screen (AID 1347384); conditions: animal cells, phospholipid biosynthesis inhibition screen; at 10 µM
[34] = MELAS cybrid and Rieske KO viability enhancers – cell-based, MELAS cybrids, Rieske KO mouse fibroblasts, CellTiter-Glo, primary screen (AID 1508586;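 active means mean z-score across replicates of 1.96 or higher in either the MELAS or the Rieske mutant cell line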;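 further: z relative to plate mean and SD of compound and empty wells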); conditions: low glucose
[35] = target: NAD(+) hydrolase SARM1 (Homo sapiens) (UniProt Q6SZW1); experiment: blocking NAD cleavage by SARM1 SAM-TIR – cell lysate, NAD-Glo luminescence (AID 1508614;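 active means compound whose remaining NAD level is above about 45 nM, limit read from the data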); conditions: SAM-TIR HEK293T lysate NADase, at 1 µM, stronger effect = higher value
Chain of NAD(+) hydrolase SARM1 (Homo sapiens) (Q6SZW1 whole entry, looked up, the tested form may be a part): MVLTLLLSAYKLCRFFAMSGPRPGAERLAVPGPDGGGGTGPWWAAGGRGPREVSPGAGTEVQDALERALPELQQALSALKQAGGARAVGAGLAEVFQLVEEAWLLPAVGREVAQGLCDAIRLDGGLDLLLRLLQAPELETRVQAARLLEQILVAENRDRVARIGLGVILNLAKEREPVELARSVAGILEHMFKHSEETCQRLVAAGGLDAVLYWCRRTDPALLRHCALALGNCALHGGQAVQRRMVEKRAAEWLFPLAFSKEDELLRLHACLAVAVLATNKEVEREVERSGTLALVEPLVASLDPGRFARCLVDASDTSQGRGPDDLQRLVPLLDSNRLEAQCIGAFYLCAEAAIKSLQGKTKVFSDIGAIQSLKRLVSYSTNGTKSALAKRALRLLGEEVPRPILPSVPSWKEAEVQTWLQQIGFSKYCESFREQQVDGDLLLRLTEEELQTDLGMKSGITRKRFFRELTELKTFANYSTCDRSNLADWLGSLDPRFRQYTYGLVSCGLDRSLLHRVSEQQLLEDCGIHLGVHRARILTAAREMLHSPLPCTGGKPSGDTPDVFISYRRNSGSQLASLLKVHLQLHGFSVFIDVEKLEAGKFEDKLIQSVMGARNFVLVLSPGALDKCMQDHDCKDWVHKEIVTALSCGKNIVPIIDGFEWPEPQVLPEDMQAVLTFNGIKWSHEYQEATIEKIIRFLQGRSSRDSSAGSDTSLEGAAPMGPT

[36] = target: Mitogen-activated protein kinase 7 (Homo sapiens) (UniProt Q13164); experiment: Gal4-ERK5 driven luciferase induction – cell-based, HTS, primary screen (AID 1508626;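 active means luciferase signal above three times the same-plate solvent-only control wells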;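 further: luciferase driven by Gal4-ERK5 fusion binding five Gal4 sites before minimal TATA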); conditions: HeLa Gal4-ERK5 transactivation, 18 h, at 5 µM, stronger effect = higher value
Chain of Mitogen-activated protein kinase 7 (Homo sapiens) (Q13164 whole entry, looked up, the tested form may be a part): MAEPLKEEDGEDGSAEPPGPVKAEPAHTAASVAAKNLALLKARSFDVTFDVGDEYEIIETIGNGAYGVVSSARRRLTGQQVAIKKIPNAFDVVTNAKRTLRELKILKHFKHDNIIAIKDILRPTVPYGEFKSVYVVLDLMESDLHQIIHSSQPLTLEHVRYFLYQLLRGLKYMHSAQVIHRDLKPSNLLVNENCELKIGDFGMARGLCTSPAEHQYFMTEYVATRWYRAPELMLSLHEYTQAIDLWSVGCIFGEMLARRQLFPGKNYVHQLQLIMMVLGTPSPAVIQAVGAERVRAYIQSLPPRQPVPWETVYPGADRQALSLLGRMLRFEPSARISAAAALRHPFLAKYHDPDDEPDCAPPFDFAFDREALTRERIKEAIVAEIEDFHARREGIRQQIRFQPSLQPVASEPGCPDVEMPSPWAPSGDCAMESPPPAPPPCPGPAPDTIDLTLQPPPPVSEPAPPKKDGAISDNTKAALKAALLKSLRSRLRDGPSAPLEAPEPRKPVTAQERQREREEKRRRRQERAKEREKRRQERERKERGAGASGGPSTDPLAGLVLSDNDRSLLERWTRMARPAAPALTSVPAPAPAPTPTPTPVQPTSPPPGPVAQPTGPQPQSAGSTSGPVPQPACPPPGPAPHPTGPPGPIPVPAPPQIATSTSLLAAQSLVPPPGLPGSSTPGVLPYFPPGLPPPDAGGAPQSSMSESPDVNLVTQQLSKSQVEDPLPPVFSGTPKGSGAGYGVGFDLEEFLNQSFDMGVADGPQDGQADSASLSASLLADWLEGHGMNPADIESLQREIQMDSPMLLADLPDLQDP

[37] = P. berghei load reduction in hepatocytes – cell-based, HepG2, luciferase luminescence, HepG2 viability, primary screen (AID 624349; in the data active means parasite load remaining mostly below about 12%, no sharp cut-off; inactive means mostly above about 10%;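 further: 100% = mean of DMSO negative control wells on the same plate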); conditions: P. berghei liver stage in HepG2, luciferase luminescence, concentration not given here; parasite load remaining: stronger effect = lower value; viability: measured here: HepG2 viability without parasites
[38] = test system: Neuropilin-2 / VEGF-C interaction (human); experiment: small molecules blocking Neuropilin-2/VEGF-C interaction – biochemical, microplate binding format, z-score (AID 743281); conditions: microplate NRP2/VEGF-C binding assay; stronger effect = lower value
[39] = viability loss in pontine glioma line – cell-based, SU-DIPG-IV, MIPE4.0, CellTiter-Glo, qHTS, dose response (AID 1347063; cut-off not given, nearly all actives have AC50 up to about 30 µM;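 further: compound exposure lasted 48 hours before the viability readout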); conditions: CellTiter-Glo ATP luminescence
[40] = measured here: epithelial PC-3E GFP cell survival
[41] = measured here: mesenchymal TEM4-18 mCherry cell survival
[42] = MELAS cybrid survival, CellTiter-Glo 48 h, stronger effect = higher value
[43] = Rieske KO mouse fibroblast survival, CellTiter-Glo 72 h

Question: Which results are given for `OCCN(CCO)c1nc(N2CCCCC2)c2nc(N(CCO)CCO)nc(N3CCCCC3)c2n1`?
Answer: inhibition [1]: -102%; score [2]: 1.27; rescue above control [3]: 18.2; cytochrome c release ratio [4]: 1.1; inhibition of aggregation [5]: 79.2%; glutamate uptake change [6]: 32%; inclusion score [7]: 2; aggregation suppression score [8]: 1.33; period change [9]: -0.245 h (inactive); survival [10]: 34.4 (inactive); inhibition [11]: -2% (inactive); fluorescence ratio (interference) [12]: 1 (inactive); fluorescence ratio [13]: 0.96 (inactive); inhibition [14]: 2.27% (inactive); inhibition [15]: 5.62% (inactive); fluorescence ratio [16]: 0.85 (inactive); nuclear beta-catenin stimulation ([17]; at 10 µM): 0.7% (inactive); nuclear beta-catenin stimulation ([17]; stimulation, at 2 µM): 1.8%; insulin secretion stimulation [18]: 0.7% (inactive); viability decrease [19]: 20.5% (inactive); tube area decrease [20]: 8.6% (inactive); GLP1 secretion stimulation [21]: 8% (inactive); inhibition of viability [22]: 61.4% (active); viability decrease (inhibition) [23]: 41.1% (inactive); viability decrease (inhibition) [24]: 4.3% (inactive); inhibition [25]: 11% (inactive); mean signal [26]: 298 (inactive); red/green cell ratio (normalised) [27]: 1.08 (inactive); normalised cell number [27, 40]: 1.13; normalised cell number [27, 41]: 1.22; remaining activity [28]: 98% (inactive); AC50 [29]: 20.9 µM (active); outcome [30]: inactive; AC50 [31]: 18.6 µM (active); fold fluorescence [32]: 2.89 (active); outcome [33]: inactive; z-score [34, 42]: -0.622 (inactive) and 4.01 (active) and 2.55 (active); z-score [34, 43]: -0.0206 and -0.634 and 4.9; remaining NAD [35]: 10 nM (inactive); luciferase signal [36]: 136 AU (inactive)

Question: What does the source list for `CCOC(=O)N1CCC(=C2c3ccc(Cl)cc3CCc3cccnc32)CC1`?
Answer: inhibition [1]: 15.4%; score [2]: 0.8; rescue above control [3]: -2.91; cytochrome c release ratio [4]: 4.23; inhibition of aggregation [5]: 56.9%; glutamate uptake change [6]: -2.42%; aggregation suppression score [8]: 0.519; period change [9]: -0.1 h (inactive); parasite load remaining [37]: 39.1% (inactive) and 10.2% (inactive) and 5.21% (inactive); viability [37]: 101% and 59.1% and 70%; inhibition [11]: 0% (inactive); fluorescence ratio (interference) [12]: 1 (inactive); fluorescence ratio [13]: 0.91 (inactive); inhibition [14]: -3.56% (inactive); inhibition [15]: 6.83% (inactive); fluorescence ratio [16]: 0.9 (inactive); z-score [38]: 0.735 (inactive); nuclear beta-catenin stimulation ([17]; at 10 µM): 1.8% (inactive); nuclear beta-catenin stimulation ([17]; stimulation, at 2 µM): 1%; insulin secretion stimulation [18]: 6.9% (inactive); viability decrease [19]: 94.1% (active); tube area decrease [20]: 39.2% (inactive); GLP1 secretion stimulation [21]: 14.3% (inactive); inhibition of viability [22]: 98.8% (active); viability decrease (inhibition) [23]: 94% (active); viability decrease (inhibition) [24]: 97.2% (active); inhibition [25]: 4.3% (inactive); mean signal [26]: 253 (inactive); red/green cell ratio (normalised) [27]: 1.35 (inactive); normalised cell number [27, 40]: 0.99; normalised cell number [27, 41]: 1.34; remaining activity [28]: 99.4% (inactive); outcome [29]: inactive; outcome [30]: inactive; AC50 [39]: 18.7 µM (active); outcome [33]: inactive; z-score [34, 42]: -0.418 (inactive) and -1.77 (inactive) and -2.01 (inactive); z-score [34, 43]: 0.823 and 1.1 and 0.356; remaining NAD [35]: 10 nM (inactive); luciferase signal [36]: 48 AU (inactive)
